From PubChem BioAssay (NCI)
The panel holds about 83,000 compounds, 20% with a hit somewhere; the sample as a whole holds those more often.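 Negative percent growth values reflect cell death: -40 means 40% of the cells present at the start died, and -100 means all died.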 Active and inactive are the calls of the source. Rule for the calls: active = growth percent below 10; inactive = the rest.

Assays:
Assay in all cases: NCI-60 one-dose screen, 48 h (100 = growth as untreated, 0 = no growth, -100 = all killed)
Conditions in all cases: 10 µM unless noted
SR leukemia = tested on: SR leukemia
RPMI-8226 leukemia = tested on: RPMI-8226 leukemia
OVCAR-8 ovarian = tested on: OVCAR-8 ovarian
OVCAR-5 ovarian = tested on: OVCAR-5 ovarian
OVCAR-4 ovarian = tested on: OVCAR-4 ovarian
SK-OV-3 ovarian = tested on: SK-OV-3 ovarian
IGROV1 ovarian = tested on: IGROV1 ovarian
OVCAR-3 ovarian = tested on: OVCAR-3 ovarian
HS 578T breast = tested on: HS 578T breast
NCI/ADR-RES ovarian = tested on: NCI/ADR-RES ovarian

Measured: growth

COc1ccc(C2c3sc4c(C)cccc4c3Oc3nc(CC(=O)Nc4ccccc4)[nH]c(=O)c32)cc1 (stereo not given)
inactive: SR leukemia 62.7% | RPMI-8226 leukemia 89.5% | OVCAR-8 ovarian 99.8% | OVCAR-5 ovarian 88.7% | OVCAR-4 ovarian 65% | SK-OV-3 ovarian 85.8% | IGROV1 ovarian 47.9% | OVCAR-3 ovarian 93.9% | HS 578T breast 87.8% | NCI/ADR-RES ovarian 38.7%

C#Cc1nc(/C=C/C(=O)c2nccn2C)cs1
inactive: OVCAR-8 ovarian 27.1% | OVCAR-4 ovarian 33.7%
active: SR leukemia -40.8% | RPMI-8226 leukemia -39.9% | OVCAR-5 ovarian -87.4% | SK-OV-3 ovarian -59.7% | IGROV1 ovarian -59.1% | OVCAR-3 ovarian -64.4% | HS 578T breast -6.46% | NCI/ADR-RES ovarian -26.1%

Nc1nc(Nc2ccccc2SSc2ccccc2Nc2nc(N)nc(-c3ccc4ccccc4c3)n2)nc(-c2ccc3ccccc3c2)n1
inactive: RPMI-8226 leukemia 84.3% | OVCAR-8 ovarian 84.4% | OVCAR-5 ovarian 99.3% | OVCAR-4 ovarian 83.9% | SK-OV-3 ovarian 112% | IGROV1 ovarian 47.6% | OVCAR-3 ovarian 106% | HS 578T breast 86.2% | NCI/ADR-RES ovarian 19.5%
active: SR leukemia -25.5%

NC(N)=Nc1ccc(Nc2cccc(Nc3ccc(Cl)c(C(F)(F)F)c3)c2)cn1
inactive: RPMI-8226 leukemia 13% | OVCAR-8 ovarian 44.7% | OVCAR-5 ovarian 73.8% | OVCAR-4 ovarian 45.4% | SK-OV-3 ovarian 77.6% | IGROV1 ovarian 33.4% | HS 578T breast 28.4% | NCI/ADR-RES ovarian 87.5%
active: SR leukemia -31.7% | OVCAR-3 ovarian -30.7%

O=C(NCCn1ccnc1)c1ccc(-c2nc3ccc4[nH]ncc4c3c3c2CCCC3)cc1
inactive: RPMI-8226 leukemia 77.6% | OVCAR-8 ovarian 77.2% | OVCAR-5 ovarian 93.9% | OVCAR-4 ovarian 66.3% | SK-OV-3 ovarian 63.1% | IGROV1 ovarian 62.8% | OVCAR-3 ovarian 36.7% | NCI/ADR-RES ovarian 102%
active: SR leukemia 2.67% | HS 578T breast 2.42%

COc1ccc(NCc2cn(-c3ccc(C(=O)O)cc3)nc2-c2cc(C(F)(F)F)cc(C(F)(F)F)c2)cc1
inactive: SR leukemia 112% | RPMI-8226 leukemia 67.2% | OVCAR-8 ovarian 109% | OVCAR-5 ovarian 104% | OVCAR-4 ovarian 100% | SK-OV-3 ovarian 99.6% | IGROV1 ovarian 108% | OVCAR-3 ovarian 101% | HS 578T breast 81.5% | NCI/ADR-RES ovarian 96.8%

COc1ccc2c(c1)Oc1nc(N)c(C#N)c(N)c1C2Sc1ccc(C)cc1 (stereo not given)
inactive: OVCAR-8 ovarian 12.7% | OVCAR-5 ovarian 15.9% | OVCAR-4 ovarian 15.1% | SK-OV-3 ovarian 86.4% | HS 578T breast 14.8%
active: SR leukemia 0.429% | RPMI-8226 leukemia -19% | IGROV1 ovarian -76.5% | OVCAR-3 ovarian -77.1% | NCI/ADR-RES ovarian 5.39%

CCCCCc1ccc(S(=O)(=O)Nc2cccc(-c3csc(NC(=O)CCCCCN4CCN(C)CC4)n3)c2)cc1
active: SR leukemia -31.4% | RPMI-8226 leukemia -22.5%
inactive: OVCAR-8 ovarian 81.9% | OVCAR-5 ovarian 88.8% | OVCAR-4 ovarian 71.4% | SK-OV-3 ovarian 97.9% | IGROV1 ovarian 69.6% | OVCAR-3 ovarian 37.1% | HS 578T breast 72.2% | NCI/ADR-RES ovarian 89.8%

Nc1ncc(-c2ccc3ncnc(Nc4cccc(Cl)c4F)c3c2)cn1
active: SK-OV-3 ovarian 0%
inactive: SR leukemia 66.3% | RPMI-8226 leukemia 47.6% | OVCAR-8 ovarian 64.3% | OVCAR-5 ovarian 47.8% | OVCAR-4 ovarian 69.5% | IGROV1 ovarian 11.4% | OVCAR-3 ovarian 57.2% | HS 578T breast 35% | NCI/ADR-RES ovarian 59.3%

O=C(CNc1nc(-c2cccc([N+](=O)[O-])c2)cs1)Nc1cccc(Cl)c1
inactive: SR leukemia 94.9% | RPMI-8226 leukemia 98% | OVCAR-8 ovarian 101% | OVCAR-5 ovarian 105% | OVCAR-4 ovarian 102% | SK-OV-3 ovarian 107% | IGROV1 ovarian 102% | OVCAR-3 ovarian 116% | HS 578T breast 110% | NCI/ADR-RES ovarian 105%

O=c1[nH]c(Sc2sc3ccc(Cl)cc3c2CBr)nc(=S)[nH]1
active: SR leukemia 7.03% | IGROV1 ovarian 4.63%
inactive: RPMI-8226 leukemia 24.2% | OVCAR-8 ovarian 41.2% | OVCAR-5 ovarian 49.3% | OVCAR-4 ovarian 40.7% | SK-OV-3 ovarian 18.4% | OVCAR-3 ovarian 56% | HS 578T breast 19.3% | NCI/ADR-RES ovarian 65.3%

O=C(CSc1nc2ccccc2c(=O)n1-c1ccc(Cl)cc1)N/N=C/c1ccc(N2CCCCC2)cc1
inactive: SR leukemia 74.8% | RPMI-8226 leukemia 100% | OVCAR-8 ovarian 65.3% | OVCAR-5 ovarian 76.9% | OVCAR-4 ovarian 58.6% | SK-OV-3 ovarian 30.1% | IGROV1 ovarian 55.5% | OVCAR-3 ovarian 32.8% | HS 578T breast 37.9% | NCI/ADR-RES ovarian 39.9%

CC(=O)N(C)C1CCc2c(sc(NC(=O)c3ccc(C(C)(C)C)cc3)c2C(N)=O)C1 (stereo not given)
active: SR leukemia 9.43%
inactive: RPMI-8226 leukemia 81.2% | OVCAR-8 ovarian 73.8% | OVCAR-5 ovarian 78.9% | OVCAR-4 ovarian 41.7% | SK-OV-3 ovarian 108% | IGROV1 ovarian 100% | OVCAR-3 ovarian 83.7% | HS 578T breast 38.9% | NCI/ADR-RES ovarian 79.6%
